Values without a mark were called inactive. Results filed as inconclusive are left out. The source made the active and inactive calls. Unless noted, calls follow the shape of the dose curve; as a rule, active = well fitted curve in the direction sought with a large enough effect; inconclusive = small, poorly fitted or top-dose-only effect, or another doubt; inactive = no such curve, though single readings can be large; an effect the other way counts as inactive or inconclusive.

Consider seven molecules from PubChem BioAssay (NCATS).

For assay [1], the target named is Lysosomal acid glucosylceramidase (Homo sapiens) (UniProt P04062). Description: Glucocerebrosidase-p2 (AID 348; in the data active = potency below about 10 µM; also: potency is read from the fitted curve at half-maximal effect). Conditions: purified GBA, blue fluorogenic substrate, 40 min. The gist of the method: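 Compounds titrated from 0.6 nM upwards against 0.2 nM enzyme in pH 5.9 citric acid/KH2PO4, taurocholate, tween-20; blue fluorogenic substrate 80 uM, 40 min room temperature, stopped and read Ex 365/Em 440 for AC50.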
Lysosomal acid glucosylceramidase (Homo sapiens), sequence (P04062 whole entry, looked up): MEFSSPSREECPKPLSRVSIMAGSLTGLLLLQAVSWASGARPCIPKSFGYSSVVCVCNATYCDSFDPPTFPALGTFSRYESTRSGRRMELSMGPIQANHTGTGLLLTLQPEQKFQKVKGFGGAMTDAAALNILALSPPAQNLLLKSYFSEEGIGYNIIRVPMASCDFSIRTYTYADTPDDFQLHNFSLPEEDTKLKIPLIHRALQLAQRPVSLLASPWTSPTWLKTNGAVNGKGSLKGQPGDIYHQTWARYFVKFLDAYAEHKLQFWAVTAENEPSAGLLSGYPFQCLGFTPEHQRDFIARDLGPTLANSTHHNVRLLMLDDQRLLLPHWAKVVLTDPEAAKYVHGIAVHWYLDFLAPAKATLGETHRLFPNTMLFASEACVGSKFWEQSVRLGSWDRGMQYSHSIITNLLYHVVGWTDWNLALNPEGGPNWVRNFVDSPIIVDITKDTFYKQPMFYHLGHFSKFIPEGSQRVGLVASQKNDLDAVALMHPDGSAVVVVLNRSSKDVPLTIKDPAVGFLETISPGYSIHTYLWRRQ

The nature of assay [2]: AP1 Signaling Pathway (AID 357; active = well fitted curve in either direction with a large enough effect, not every such curve was filed as active;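 also: ME-180 reporter cells stimulated with EGF at its EC50 level; % is scaled to controls: 0 for no effect and ±100 for the full control effect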). Conditions: ME-180 AP-1-bla reporter, EGF-induced, beta-lactamase ratio, 5 h; at 7.69 µM (top of the series) unless noted. The gist of the method: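 Titration-series screen for positive or negative modulators of EC50 EGF-induced signaling in ME-180 cells carrying an AP-1-driven beta-lactamase reporter. After 5 hours at 37 degrees Celsius, CCF4 460nm/530nm emission ratio gave %Activity; AC50 values derived.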

In assay [3] the target is Cytochrome P450 1A2 (Homo sapiens) (UniProt P05177). Description: p450-cyp1a2 (AID 410; calls by dose curve; also: potency is read from the fitted curve at half-maximal effect). Conditions: recombinant CYP1A2, luciferin-ME demethylation, luminescence; series mostly up to 57 µM. The gist of the method: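 20nM CYP1A2 with 100uM Luciferin-ME (at Km) in 100mM KPO4; compound preincubated 10 min, NADPH regeneration added, 60 min at room temperature. Luciferin quantified by luminescence after detection reagent; normalized to 57 uM furafylline.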
Cytochrome P450 1A2 (Homo sapiens), sequence (P05177 whole entry, looked up): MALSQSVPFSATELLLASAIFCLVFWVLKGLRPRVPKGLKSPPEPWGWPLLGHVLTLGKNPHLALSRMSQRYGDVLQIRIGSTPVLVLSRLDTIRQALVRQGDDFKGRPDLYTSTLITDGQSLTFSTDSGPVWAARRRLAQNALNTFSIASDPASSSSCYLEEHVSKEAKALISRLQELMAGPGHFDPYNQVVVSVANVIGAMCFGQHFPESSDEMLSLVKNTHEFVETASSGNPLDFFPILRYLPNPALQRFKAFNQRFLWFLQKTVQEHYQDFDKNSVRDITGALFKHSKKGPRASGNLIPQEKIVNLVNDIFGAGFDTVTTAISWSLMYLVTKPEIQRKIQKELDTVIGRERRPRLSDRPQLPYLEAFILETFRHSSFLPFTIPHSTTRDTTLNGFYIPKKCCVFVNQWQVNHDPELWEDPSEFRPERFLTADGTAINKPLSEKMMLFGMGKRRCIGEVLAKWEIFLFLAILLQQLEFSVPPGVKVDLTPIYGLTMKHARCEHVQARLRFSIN

For assay [4], the target named is Glucocorticoid receptor (Homo sapiens) (UniProt P04150). Description: GR-GFP Redistribution (AID 450;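 active = compounds whose dose series gives a full or clear partial fitted curve of increased nuclear translocation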; also: potency is read from the fitted curve at half-maximal effect). Conditions: U2OS GR-GFP nuclear translocation, laser cytometry, 2 h.
Glucocorticoid receptor (Homo sapiens), sequence (P04150 whole entry, looked up, the tested form may be a part): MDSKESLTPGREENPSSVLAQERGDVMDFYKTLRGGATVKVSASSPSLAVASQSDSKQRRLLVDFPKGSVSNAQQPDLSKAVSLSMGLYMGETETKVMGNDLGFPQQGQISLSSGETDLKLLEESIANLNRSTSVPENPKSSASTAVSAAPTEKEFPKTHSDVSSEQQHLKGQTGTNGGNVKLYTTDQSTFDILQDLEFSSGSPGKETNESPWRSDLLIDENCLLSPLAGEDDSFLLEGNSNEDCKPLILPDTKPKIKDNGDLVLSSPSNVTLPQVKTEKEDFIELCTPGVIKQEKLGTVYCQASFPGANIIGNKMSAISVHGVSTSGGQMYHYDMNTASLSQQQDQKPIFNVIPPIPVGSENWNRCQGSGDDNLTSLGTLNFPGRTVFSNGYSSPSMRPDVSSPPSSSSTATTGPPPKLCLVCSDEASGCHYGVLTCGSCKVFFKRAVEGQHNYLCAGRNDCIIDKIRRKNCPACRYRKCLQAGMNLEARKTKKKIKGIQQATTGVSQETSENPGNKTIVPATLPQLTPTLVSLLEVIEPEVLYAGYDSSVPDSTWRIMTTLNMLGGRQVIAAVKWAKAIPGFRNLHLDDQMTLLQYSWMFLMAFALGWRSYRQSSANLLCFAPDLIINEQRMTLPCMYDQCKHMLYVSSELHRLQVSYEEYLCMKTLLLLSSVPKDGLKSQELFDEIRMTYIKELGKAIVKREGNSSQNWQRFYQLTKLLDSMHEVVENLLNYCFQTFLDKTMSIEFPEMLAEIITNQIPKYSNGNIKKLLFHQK
The target is the same in assay [5]. Kind of assay: GR-EFC Redistribution (AID 451; calls by dose curve; also: potency is read from the fitted curve at half-maximal effect). Conditions: CHO-K1 GR-EFC translocation, beta-gal luminescence, 2 h. Summed up: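 CHO-K1 cells expressing nuclear EA and GR-ED fragments of b-gal; compounds titrated up to 46 uM final, 2 h at 37 C. GR nuclear translocation read as complemented b-gal luminescence after 1 h RT detection.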
In assay [6] the target is Mitogen-activated protein kinase 10 (Mus musculus) (UniProt Q61831). Description: JNK3 AlphaScreen Assay (AID 530; active = well fitted curve in either direction with a large enough effect, not every such curve was filed as active;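 also: kinase came from lysate of stimulated human HepG2 cells; signal reports phosphorylation of biotinylated GST-cJun 1-79 at Ser73 with 10 µM ATP; % is scaled to controls: 0 for no effect and ±100 for the full control effect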). To be noted: JNK3 lysate, c-Jun phosphorylation; series mostly up to 57.1 µM. Summed up:
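Pre-activated (IL-1β/TNFα) JNK3 in HepG2 lysates phosphorylates biotin-GST-cJun(1-79), 10 uM ATP; anti-phospho-cJun(Ser73) AlphaScreen read at room temperature, pH 7.6 Tris buffer. Compounds pre-incubated 15 min as titrations.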

For assay [7], the target named is Cytochrome P450 3A4 (Homo sapiens) (UniProt P08684). Kind of assay: qHTS Assay for Activators of Cytochrome P450 3A4 (AID 885). Also: nearly all actives have a fitted effect of over 65% in size. To be noted: recombinant CYP3A4, Luciferin-PPXE luminescence, 60 min; series mostly up to 57.1 µM. Summed up: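 Quantitative HTS format: compounds preincubated with 20nM human CYP3A4 and Luciferin-PPXE substrate at KM, reaction started by NADPH regeneration, stopped after 60 min, luciferase luminescence read 20 min later.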
Cytochrome P450 3A4 (Homo sapiens), sequence (P08684 whole entry, looked up): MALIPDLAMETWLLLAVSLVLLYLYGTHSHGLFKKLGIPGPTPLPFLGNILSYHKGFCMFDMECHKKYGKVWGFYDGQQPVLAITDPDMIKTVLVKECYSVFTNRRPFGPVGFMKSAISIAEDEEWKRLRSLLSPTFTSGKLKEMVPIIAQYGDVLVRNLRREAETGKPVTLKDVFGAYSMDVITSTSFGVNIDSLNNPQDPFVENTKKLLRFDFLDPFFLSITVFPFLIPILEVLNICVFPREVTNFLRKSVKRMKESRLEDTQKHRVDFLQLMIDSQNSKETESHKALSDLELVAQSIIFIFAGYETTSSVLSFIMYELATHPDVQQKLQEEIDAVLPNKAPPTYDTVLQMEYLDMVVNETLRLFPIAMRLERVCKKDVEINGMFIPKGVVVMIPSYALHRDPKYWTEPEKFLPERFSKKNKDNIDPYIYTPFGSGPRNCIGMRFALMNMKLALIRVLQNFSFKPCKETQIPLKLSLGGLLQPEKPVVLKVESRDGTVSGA
Background: qHTS replaces the single test concentration by a dilution series.

For assay [8], the target named is Cytochrome P450 2C19 (Homo sapiens) (UniProt P33261). Kind of assay: qHTS Assay for Inhibitors and Substrates of Cytochrome P450 2C19 (AID 899). Also: potency is read from the fitted curve at half-maximal effect; nearly all actives have a fitted effect of over 60% in size. Conditions: recombinant CYP2C19, luciferin-H EGE luminescence; series mostly up to 57.1 µM. The gist of the method:
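Signal comes from luciferase acting on luciferin released by CYP2C19-mediated hydroxylation of Luciferin-H EGE, 10uM (KM). Assay mix: 5nM enzyme, 50mM KPO4; 60 min at 37C with NADPH regeneration. Data normalized against 57uM ketoconazole.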

In assay [9] the target is Dual specificity protein kinase CLK4 (Homo sapiens) (UniProt Q9HAZ1). Description: qHTS Assay for Inhibitors of CDC-like Kinase 4 (Kinase-Glo Assay) (AID 1770). Also: nearly all actives have a fitted effect of over 65% in size. Also: potency is read from the fitted curve at half-maximal effect. Conditions: recombinant Clk4, Kinase-Glo ATP depletion luminescence; series mostly up to 66.7 µM. Summed up: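 Clk4 25 nM, RS peptide 100 uM, ATP 1 uM, pH 7.5 Tris, 10 mM MgCl2, 2.5 mM DTT; 4.5 h RT; ATP depletion read by Kinase-Glo luminescence.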
Dual specificity protein kinase CLK4 (Homo sapiens), sequence (Q9HAZ1 whole entry, looked up): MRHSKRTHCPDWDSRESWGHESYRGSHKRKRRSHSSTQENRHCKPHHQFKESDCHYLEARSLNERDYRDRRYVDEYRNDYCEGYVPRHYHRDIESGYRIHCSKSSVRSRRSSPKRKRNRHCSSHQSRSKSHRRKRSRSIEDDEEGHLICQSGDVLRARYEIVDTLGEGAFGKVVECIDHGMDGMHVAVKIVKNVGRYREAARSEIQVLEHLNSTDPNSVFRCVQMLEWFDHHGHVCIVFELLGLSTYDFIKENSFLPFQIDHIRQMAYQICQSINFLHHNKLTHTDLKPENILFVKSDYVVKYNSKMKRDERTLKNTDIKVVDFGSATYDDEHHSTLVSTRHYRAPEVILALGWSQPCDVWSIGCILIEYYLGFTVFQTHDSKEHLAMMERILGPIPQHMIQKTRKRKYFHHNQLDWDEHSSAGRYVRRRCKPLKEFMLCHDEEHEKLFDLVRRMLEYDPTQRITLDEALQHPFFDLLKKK

For assay [10] the target is unchanged. Kind of assay: qHTS Assay for Inhibitors of CDC-like Kinase 4 (ADP-Glo Assay) (AID 1771). Also: nearly all actives have a fitted effect of over 70% in size. Also: potency is read from the fitted curve at half-maximal effect. Conditions: recombinant CLK4, ADP-Glo luminescence; series mostly up to 80 µM. Summed up:
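25 nM Clk4 with 100 uM RS repeat peptide and 1 uM ATP (final) in buffer with 2 mM MgCl2, 0.5 mM EGTA, 2.5 mM DTT, 0.01% Triton X-100; 1 h at room temperature; ADP-Glo luminescence for ADP formed.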

For assay [11] the target is unchanged. Description: qHTS Assay for Inhibitors of CDC-like Kinase 4 (ADP-FP Assay) (AID 1795). Also: nearly all actives have a fitted effect of over 60% in size. Also: potency is read from the fitted curve at half-maximal effect. To be noted: Transcreener ADP fluorescence polarization; series mostly up to 50 µM. The gist of the method: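 Kinase activity was followed as ADP output, converted from fluorescence polarization with a calibration curve. Reactions ran one hour at low ATP (1 uM) with RS peptide substrate.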

Assay [12] in a line: Primary qHTS for small molecule stabilizers of the endoplasmic reticulum resident proteome: Secreted ER Calcium Modulated Protein (SERCaMP) assay (AID 1508630). Also: % is scaled to controls: 0 for no effect and ±100 for the full control effect. To be noted: SH-SY5Y GLuc-SERCaMP (Gaussia luciferase released on ER calcium loss) secretion, thapsigargin, luminescence; series mostly up to 38.4 µM. Summed up:
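GLuc-SERCaMP-expressing SH-SY5Y cells, pretreated 16 h with compound, are challenged with thapsigargin to empty ER calcium stores; after 4 h, coelenterazine is added directly to the medium and luminescence is imaged.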

Assay [13] has as its target 3',5'-cyclic-AMP phosphodiesterase 4B (Homo sapiens) (UniProt Q07343). Description: qHTS Assay for Inhibitors of PDE-IV (AID 607; active = well fitted activation curve with a large enough effect in the main read-out, with a control signal flat, not every such curve was filed as active; also: % of control where 0% means no effect). To be noted: HEK293 ACTOne CNG channel cells, membrane potential fluorescence; series mostly up to 22.9 µM. Summed up: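 Live HEK293 cells with a modified cyclic nucleotide-gated (CNG) channel report intracellular cAMP via membrane-potential dye fluorescence (ex 535/em 590 nm). Endogenous PDE-IV was targeted. Compounds were tested at up to 22.9 uM final; RO 20-1724 100 uM served as control.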

For assay [14], the target named is Ubiquitin carboxyl-terminal hydrolase 1 (Homo sapiens) (UniProt O94782). Description: Inhibitors of USP1/UAF1: Pilot qHTS (AID 504865).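 Also: rhodamine fluorescence freed from ubiquitin-rhodamine substrate followed over time; top concentration of the series differs between compounds; % is scaled to controls: 0 for no effect and ±100 for the full control effect; nearly all actives have a fitted effect of over 35% in size.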 Conditions: purified USP1/UAF1, Ub-rhodamine cleavage fluorescence; series mostly up to 54.9 µM. Summed up: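 Enzyme-free wells gave the negative control, while test wells held 1nM USP1/UAF1 preincubated with compound for 15 min at room temperature. Ub-Rho at 150nM final started the reaction, and fluorescence at 480/540 nm was recorded kinetically.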
Ubiquitin carboxyl-terminal hydrolase 1 (Homo sapiens), sequence (O94782 whole entry, looked up): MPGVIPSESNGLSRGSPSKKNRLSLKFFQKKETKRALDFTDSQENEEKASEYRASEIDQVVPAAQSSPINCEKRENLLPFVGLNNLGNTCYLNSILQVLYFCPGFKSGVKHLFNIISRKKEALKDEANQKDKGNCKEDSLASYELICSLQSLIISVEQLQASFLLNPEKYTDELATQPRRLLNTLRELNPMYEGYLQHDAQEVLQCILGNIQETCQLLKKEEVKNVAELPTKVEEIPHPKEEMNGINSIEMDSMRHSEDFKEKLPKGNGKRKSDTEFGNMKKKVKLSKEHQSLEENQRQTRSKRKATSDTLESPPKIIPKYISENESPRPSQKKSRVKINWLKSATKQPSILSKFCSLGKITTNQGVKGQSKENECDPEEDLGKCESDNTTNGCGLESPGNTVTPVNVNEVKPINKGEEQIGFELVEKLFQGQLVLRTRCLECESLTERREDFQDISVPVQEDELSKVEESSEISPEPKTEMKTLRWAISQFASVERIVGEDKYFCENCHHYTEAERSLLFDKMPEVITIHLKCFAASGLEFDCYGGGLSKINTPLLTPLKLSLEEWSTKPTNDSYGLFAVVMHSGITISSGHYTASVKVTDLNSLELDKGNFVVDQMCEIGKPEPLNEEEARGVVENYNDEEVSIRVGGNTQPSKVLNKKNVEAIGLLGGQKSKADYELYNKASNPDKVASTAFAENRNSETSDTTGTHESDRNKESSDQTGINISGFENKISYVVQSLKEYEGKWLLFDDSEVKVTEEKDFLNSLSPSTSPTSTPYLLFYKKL

Assay [15] is described as follows: NFAT Signaling Pathway (AID 444; active = well fitted curve in either direction with a large enough effect, not every such curve was filed as active;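 also: carbachol stimulus at about its EC50 of 1 µM final; % is scaled to controls: 0 for no effect and ±100 for the full control effect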). Conditions: Jurkat NFAT-bla M1, carbachol, beta-lactamase ratio, 5 h; at 7.69 µM (top of the series) unless noted. Summed up: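 Jurkat cells with NFAT-driven β-lactamase reporter and co-expressed M1 receptor, stimulated with carbachol (final 1 uM, ~EC50), compound titration, 5 h at 37 °C. CCF4 loaded 1 h at RT; 460/530 nm ratio gave %activity and AC50.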

The nature of assay [16]: Stat Signaling Pathway (AID 446; active = well fitted curve in either direction with a large enough effect, not every such curve was filed as active). To be noted: ME-180 (cervical carcinoma) SIE beta-lactamase reporter, IL-6 stimulated, 5 h; at 7.69 µM (top of the series) unless noted. Summed up:
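IL-6/STAT signaling read in ME-180 cells via an SIE beta-lactamase reporter. Stimulus was 40 pM IL-6 (its AC50) for 5 hrs, so both activation and inhibition register.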

3',5'-cyclic-AMP phosphodiesterase 4B (Homo sapiens), sequence (Q07343 whole entry, looked up): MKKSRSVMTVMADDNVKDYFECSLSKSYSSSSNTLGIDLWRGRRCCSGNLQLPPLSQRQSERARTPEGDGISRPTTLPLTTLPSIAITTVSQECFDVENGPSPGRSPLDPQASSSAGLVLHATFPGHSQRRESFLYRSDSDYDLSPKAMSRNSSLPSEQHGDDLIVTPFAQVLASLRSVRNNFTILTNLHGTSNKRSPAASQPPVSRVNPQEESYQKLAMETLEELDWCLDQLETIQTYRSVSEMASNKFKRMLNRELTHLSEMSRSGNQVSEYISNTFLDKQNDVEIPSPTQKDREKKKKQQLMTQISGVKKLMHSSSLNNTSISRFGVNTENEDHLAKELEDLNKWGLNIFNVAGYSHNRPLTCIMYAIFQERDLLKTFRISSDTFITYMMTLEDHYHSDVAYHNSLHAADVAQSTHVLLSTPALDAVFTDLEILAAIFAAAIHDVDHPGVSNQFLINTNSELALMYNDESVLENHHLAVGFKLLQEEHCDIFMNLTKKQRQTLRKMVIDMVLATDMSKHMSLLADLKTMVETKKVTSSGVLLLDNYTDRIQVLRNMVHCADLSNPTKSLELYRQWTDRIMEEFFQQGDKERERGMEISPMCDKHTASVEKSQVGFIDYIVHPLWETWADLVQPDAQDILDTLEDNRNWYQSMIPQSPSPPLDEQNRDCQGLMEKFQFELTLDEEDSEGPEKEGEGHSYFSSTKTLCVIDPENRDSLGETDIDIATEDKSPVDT
Cytochrome P450 2C19 (Homo sapiens), sequence (P33261 whole entry, looked up): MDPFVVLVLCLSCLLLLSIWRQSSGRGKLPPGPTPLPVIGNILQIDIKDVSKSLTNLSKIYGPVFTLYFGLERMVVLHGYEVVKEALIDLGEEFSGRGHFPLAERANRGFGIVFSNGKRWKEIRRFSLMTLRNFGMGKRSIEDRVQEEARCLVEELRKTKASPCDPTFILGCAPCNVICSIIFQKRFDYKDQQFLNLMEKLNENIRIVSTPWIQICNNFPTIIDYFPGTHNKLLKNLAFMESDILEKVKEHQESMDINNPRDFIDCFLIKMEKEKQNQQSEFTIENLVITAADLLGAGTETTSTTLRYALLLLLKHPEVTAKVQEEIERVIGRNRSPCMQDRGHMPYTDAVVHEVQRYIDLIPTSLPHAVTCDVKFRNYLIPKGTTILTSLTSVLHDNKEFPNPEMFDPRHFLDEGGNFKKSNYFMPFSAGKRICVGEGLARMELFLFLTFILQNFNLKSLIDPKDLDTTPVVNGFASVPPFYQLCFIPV

Take `Cc1noc(C)c1-c1ccc2ncnc(NCc3cccs3)c2c1`: the Potency in assay [1] is more than 11.4 µM; in assay [3] it was 0.398 µM (active); in assay [4], more than 46 µM; in [5] it was more than 46 µM; in [8], 1.26 µM (active); in assay [9] it was 0.501 µM (active). Further, the figures for the Potency in assay [10] and in assay [11] were 0.447 µM (active) and 0.158 µM (active), respectively. In addition, in assay [2], the activity change, negative = inhibition was 20.1%. Moreover, the Potency entry in [6] and in assay [7] was “inactive” each time. Moreover, in assay [12], the outcome was inactive.
Consider `O=c1c(-c2cc(F)cc(F)c2)nc2cnc(N3CCOCC3)nc2n1CCc1ccccc1`, for which the Potency in [1] was more than 11.4 µM; in assay [3], 2.51 µM (active); in [4], more than 9.22 µM; in assay [5] it was more than 46 µM. The activity change, negative = inhibition in [2] is 29.6%. Also, the Potency result in assay [6], in assay [13], in [9], in assay [10] and in assay [11] was “inactive” in each case. The outcome in assay [12] was inactive.
For the molecule `CN(C)c1ncc2nc(-c3ccccc3)c(=O)n(CCC#N)c2n1`, the Potency in assay [1] was more than 11.4 µM; in assay [3] it was 1.58 µM (active); in [4] it was more than 9.22 µM; in assay [5] it was more than 46 µM. Besides, in assay [2], the activity change, negative = inhibition was -4.57%. Moreover, the Potency result in assay [6], in [9], in assay [10], in [11] and in assay [14] was “inactive” throughout. Further, the outcome in assay [12] was inactive.
On to `COc1cccc(Cn2c(=O)c(-c3ccc(Cl)cc3)nc3cncnc32)c1`, for which the Potency was more than 11.4 µM in assay [1], more than 9.22 µM in assay [4] and more than 46 µM in assay [5]. The results for the activity change, negative = inhibition in assay [2] and in assay [15] were -9.78% and -4.86%, respectively. In assay [16], the activity, negative = inhibition is -0.792%. In addition, the Potency result in assay [6], in assay [9], in assay [10], in assay [11] and in [14] was “inactive” each time. Further, the result in assay [12] was inactive.
As for `O=c1c(-c2ccccc2)nc2cnc(N3CCOCC3)nc2n1C[C@H]1CCCO1`, the Potency in assay [1] is more than 11.4 µM; in [3], 3.16 µM (active); in assay [4], more than 9.22 µM; in [5], more than 46 µM. Besides, the activity change, negative = inhibition in assay [2] was 17%. In addition, in assay [16], the activity, negative = inhibition is 20.8%. Also, the Potency entry in assay [6], in [13], in assay [7], in assay [9], in [10] and in assay [11] was “inactive” each time. In assay [14], the Potency result was “inactive”. The outcome in assay [12] was inactive.
In the case of `COc1cccc(Cn2c(=O)c(-c3ccccc3)nc3cncnc32)c1`, the Potency is more than 11.4 µM in assay [1], more than 9.22 µM in [4] and more than 46 µM in assay [5]. For the same molecule, the activity change, negative = inhibition was -16.5% in assay [2] and -5.39% in assay [15]. Moreover, the activity, negative = inhibition in assay [16] was -11.9%. Further, the Potency result in assay [6], in assay [13], in assay [9], in assay [10], in assay [11] and in assay [14] was “inactive” in each case. In assay [12], the result was inactive.
In the case of `N#CCCn1c(=O)c(-c2ccccc2)nc2cnc(N3CCOCC3)nc21`, the Potency in assay [1] is more than 11.4 µM; in [3] it was 10 µM (active); in assay [4] it was more than 9.22 µM; in assay [5], more than 46 µM. Moreover, in [2], the activity change, negative = inhibition is 20.5%. Besides, the Potency result in assay [6], in assay [13], in [9], in assay [10], in assay [11] and in [14] was “inactive” throughout. For the same molecule, in assay [12], the outcome was inactive.
